Laboratory results published in PubChem BioAssay AID1159580 (chemical genetic matrix, 2015).
Out of some 5,500 compounds screened, about 2,000 (36%) were called active. Roughly 18% stayed inconclusive and do not appear here. Rule as the data show it: active = normalized growth mostly below about 0.91 (no sharp cut-off); inconclusive = no clear call, values can overlap the other calls; inactive = mostly above about 0.92. Some of the results follow.

Assay: chemical genetic growth profiling, strain panel (AID 1159580);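 also: tested at 20 µM; growth read once vehicle control cultures reached saturation at 30 °C; 1 = growth at the plate median or of vehicle wells; lower values mean less growth of the strain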
Conditions: growth OD

Measured: normalized growth

CN=C(N)NCCCC(N)C(=O)O (stereo unspecified)
inactive: S. cerevisiae deletion strains, locus YAL013W, strain DEP1, hits give low values 1.02 | S. cerevisiae deletion strains, locus YBR021W, strain FUR4, hits give low values 1.03 | S. cerevisiae deletion strains, locus YBR229C, strain ROT2, hits give low values 1.01 | S. cerevisiae deletion strains, locus YCL029C, strain bik1, hits give low values 0.996 | S. cerevisiae deletion strains, locus YDL035C, strain GPR1, hits give low values 1.04 | S. cerevisiae deletion strains, locus YDL074C, strain BRE1, hits give low values 1.05 | S. cerevisiae deletion strains, locus YDL101C, strain DUN1, hits give low values 1.03 | S. cerevisiae deletion strains, locus YDL134C, strain PPH21, hits give low values 1.01 | S. cerevisiae deletion strains, locus YDL185W, strain tfp1, hits give low values 1.02 | S. cerevisiae deletion strains, locus YDL192W, strain arf1, hits give low values 1.01 | S. cerevisiae deletion strains, locus YDR101C, strain arx1, hits give low values 1.01 | S. cerevisiae deletion strains, locus YDR150W, strain NUM1, hits give low values 1.02 | S. cerevisiae deletion strains, locus YDR162C, strain NBP2, hits give low values 1.03 | S. cerevisiae deletion strains, locus YDR318W, strain mcm21, hits give low values 1.04 | S. cerevisiae deletion strains, locus YDR388W, hits give low values 0.993 | S. cerevisiae deletion strains, locus YDR502C, strain sam2, hits give low values 1.01 | S. cerevisiae deletion strains, locus YEL061C, strain CIN8, hits give low values 1.01 | S. cerevisiae deletion strains, locus YER110C, hits give low values 0.997 | S. cerevisiae deletion strains, locus YER155C, strain BEM2, hits give low values 1.01 | S. cerevisiae deletion strains, locus YER167W, strain BCK2, hits give low values 1.05 | S. cerevisiae deletion strains, locus YGL078C, strain dbp3, hits give low values 1.01 | S. cerevisiae deletion strains, locus YGL086W, strain mad1, hits give low values 1.03 | S. cerevisiae deletion strains, locus YGL248W, strain PDE1, hits give low values 1.01 | S. cerevisiae deletion strains, locus YGR078C, strain PAC10, hits give low values 1.04 | S. cerevisiae deletion strains, locus YGR135W, strain pre9, hits give low values 1.02 | S. cerevisiae deletion strains, locus YGR229C, strain SMI1, hits give low values 1.05 | S. cerevisiae deletion strains, locus YGR252W, strain gcn5, hits give low values 1.17 | S. cerevisiae deletion strains, locus YHR030C, strain SLT2, hits give low values 1.01 | S. cerevisiae deletion strains, locus YHR079C, strain IRE1 (second series), hits give low values 0.995 | S. cerevisiae deletion strains, locus YHR094C, strain hxt1, hits give low values 0.986 | S. cerevisiae deletion strains, locus YHR129C, strain ARP1, hits give low values 1.01 | S. cerevisiae deletion strains, locus YHR200W, strain rpn10, hits give low values 1.02 | S. cerevisiae deletion strains, locus YIL066C, strain RNR3, hits give low values 1.03 | S. cerevisiae deletion strains, locus YIL073C, strain SPO22, hits give low values 1.09 | S. cerevisiae deletion strains, locus YIL125W, strain kgd1, hits give low values 1.01 | S. cerevisiae deletion strains, locus YIR030C, strain dcg1, hits give low values 0.997 | S. cerevisiae deletion strains, locus YJL095W, strain BCK1, hits give low values 1.02 | S. cerevisiae deletion strains, locus YJL134W, strain LCB3, hits give low values 1.02 | S. cerevisiae deletion strains, locus YJL168C, strain set2, hits give low values 0.987 | S. cerevisiae deletion strains, locus YJL187C, strain SWE1 (second series), hits give low values 1.02 | S. cerevisiae deletion strains, locus YJR043C, strain POL32, hits give low values 1.06 | S. cerevisiae deletion strains, locus YJR075W, strain HOC1, hits give low values 1.07 | S. cerevisiae deletion strains, locus YKL009W, strain mrt4, hits give low values 1.03 | S. cerevisiae deletion strains, locus YKL068W, hits give low values 1.01 | S. cerevisiae deletion strains, locus YKL085W, strain MDH1 (second series), hits give low values 1.03 | S. cerevisiae deletion strains, locus YKL085W, strain MDH1, hits give low values 1.03 | S. cerevisiae deletion strains, locus YKL190W, strain CNB1, hits give low values 1.02 | S. cerevisiae deletion strains, locus YKR001C, strain vps1, hits give low values 1.02 | S. cerevisiae deletion strains, locus YLR039C, strain RIC1, hits give low values 1.07 | S. cerevisiae deletion strains, locus YLR058C, strain SHM2, hits give low values 1.02 | S. cerevisiae deletion strains, locus YLR102C, strain apc9, hits give low values 0.986 | S. cerevisiae deletion strains, locus YLR262C, strain YPT6, hits give low values 1.1 | S. cerevisiae deletion strains, locus YLR268W, strain sec22, hits give low values 1.01 | S. cerevisiae deletion strains, locus YLR330W, strain CHS5, hits give low values 1.01 | S. cerevisiae deletion strains, locus YLR342W, strain FKS1 (second series), hits give low values 1.09 | S. cerevisiae deletion strains, locus YLR371W, strain rom2, hits give low values 0.975 | S. cerevisiae deletion strains, locus YLR418C, strain cdc73, hits give low values 1.01 | S. cerevisiae deletion strains, locus YML016C, strain PPZ1, hits give low values 1.02 | S. cerevisiae deletion strains, locus YML032C, strain rad52, hits give low values 1.05 | S. cerevisiae deletion strains, locus YML124C, strain tub3, hits give low values 1.01 | S. cerevisiae deletion strains, locus YMR078C, strain ctf18, hits give low values 1 | S. cerevisiae deletion strains, locus YMR223W, strain ubp8, hits give low values 1.04 | S. cerevisiae deletion strains, locus YMR263W, strain SAP30, hits give low values 1.04 | S. cerevisiae deletion strains, locus YMR307W, strain GAS1, hits give low values 1.14 | S. cerevisiae deletion strains, locus YNL067W, strain RPL9B, hits give low values 1.02 | S. cerevisiae deletion strains, locus YNL128W, strain TEP1, hits give low values 1.03 | S. cerevisiae deletion strains, locus YNL153C, strain GIM3, hits give low values 1.03 | S. cerevisiae deletion strains, locus YNL233W, strain BNI4, hits give low values 1.03 | S. cerevisiae deletion strains, locus YNL250W, strain rad50, hits give low values 1.02 | S. cerevisiae deletion strains, locus YNL271C, strain bni1, hits give low values 1.01 | S. cerevisiae deletion strains, locus YNL298W, strain CLA4, hits give low values 1.04 | S. cerevisiae deletion strains, locus YNL307C, strain MCK1, hits give low values 1.02 | S. cerevisiae deletion strains, locus YNL322C, strain KRE1, hits give low values 1.02 | S. cerevisiae deletion strains, locus YNR052C, strain pop2, hits give low values 1 | S. cerevisiae deletion strains, locus YOL006C, strain TOP1, hits give low values 1.05 | S. cerevisiae deletion strains, locus YOL012C, strain htz1 1.01 | S. cerevisiae deletion strains, locus YOL147C, strain pex11, hits give low values 0.995 | S. cerevisiae deletion strains, locus YOR061W, strain CKA2, hits give low values 1.02 | S. cerevisiae deletion strains, locus YOR069W, strain VPS5, hits give low values 1.01 | S. cerevisiae deletion strains, locus YOR136W, strain idh2, hits give low values 1.02 | S. cerevisiae deletion strains, locus YOR144C, strain elg1, hits give low values 1.01 | S. cerevisiae deletion strains, locus YOR184W, strain ser1, hits give low values 1.07 | S. cerevisiae deletion strains, locus YOR316C, strain cot1, hits give low values 0.99 | S. cerevisiae deletion strains, locus YPL055C, strain LGE1, hits give low values 1.1 | S. cerevisiae deletion strains, locus YPL241C, strain CIN2, hits give low values 1.02 | S. cerevisiae deletion strains, locus YPR119W, strain clb2, hits give low values 0.984 | S. cerevisiae deletion strains, locus YPR141C, strain kar3, hits give low values 1.02 | S. cerevisiae deletion strains, locus YPR163C, strain tif3, hits give low values 1 | S. cerevisiae deletion strains, locus YPR167C, strain met16, hits give low values 1.01 | S. cerevisiae deletion strains, strain wtn01, hits give low values 0.994 | S. cerevisiae strains, strain wild type, hits give low values 1.03
